Compound activity as filed in PubChem.
Sampled rows, rich in hits. Any-hit rate of the full collection: about 3.8%.
Yeast superoxide = yeast age-related superoxide inhibition as caloric restriction mimetic | S. cerevisiae aged cells, superoxide DHE fluorescence; hits give low values | superoxide response (% of plate mean), % at 10 µM | 330,000 tested, 0.18% active | AID 2690;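 active means superoxide response under a set limit, about three screen SD below normal, cut at about 65% in these data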;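 further: yeast aged for seven days with compound at 30 °C before DHE staining; 100% = average MFI of all compound-treated wells on the plate with controls excluded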
tim10-1 inh = growth inhibitors of tim10-1 mutant yeast. S. cerevisiae tim10-1 ts strain growth, BacTiter-Glo, 24 h. inhibition, % at 20 µM. 330,000 tested, 2.2% active;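 active means inhibition of at least 40%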;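 further: mutant grown at 25 °C; 0% = DMSO wells with yeast and 100% = wells holding no yeast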
TIM10 inh = inhibits growth of TIM10 yeast strain; S. cerevisiae TIM10 strain growth, BacTiter-Glo luminescence, 24 h; inhibition, % at 10 µM; 330,000 tested, 1.4% active;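 active means inhibition of 40% or more at the single tested concentration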;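 further: wild-type TIM10 isogenic control strain grown at permissive 25 °C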
tim23-1 inh = inhibits growth of tim23-1 mutant yeast; S. cerevisiae tim23-1 growth, BacTiter-Glo luminescence, 24 h; inhibition, % at 20 µM; 330,000 tested, 1.3% active;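 active means growth inhibition of the mutant yeast at or above 50%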;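 further: temperature-sensitive mutant grown at 25 °C; plate controls were DMSO-treated mutant yeast for no effect and medium wells lacking yeast for full effect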
NALP3 yeast inh = blocks the NALP3 inflammasome reconstituted in yeast | Yeast reconstituted NLRP3/ASC/caspase-1, beta-gal luminescence, 24 h | 330,000 tested, 0.39% active | inhibition, % at 10 µM;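 active means inhibition of 50% or more; inactive means inhibition below 50%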;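 further: plate controls were induced DMSO wells for no effect and uninduced yeast grown without galactose for full effect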
tim10-1 confirm = confirmation of tim10-1 mutant yeast growth inhibitors | shares compounds with tim10-1 inh | S. cerevisiae tim10-1 ts strain growth, BacTiter-Glo, 24 h | inhibition, % at 20 µM | 7,400 tested, 56% active;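 active means inhibition of yeast growth at or above a set limit in either of two repeat tests at 20 µM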;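 further: tim10-1 mutant grown at permissive 25 °C to find synthetic lethal compounds; 0% = DMSO yeast wells and 100% = medium wells without yeast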
An asterisk follows results filed as active; . = no result given.

SMILES	Yeast superoxide	tim10-1 inh	TIM10 inh	tim23-1 inh	NALP3 yeast inh	tim10-1 confirm
CC(C)(C)n1nnnc1C(c1cccnc1)N(Cc1ccccc1)Cc1cccs1 (configuration not stated)	112.0	56.3*	33.7	26.9	5.4	33.0*
O=C(CNc1cccc(S(=O)(=O)N2CCCC2)c1)Nc1ccc(C(F)(F)F)cc1	112.2	7.3	11.0	8.3	3.6	.
O=S(=O)(c1cc(Cl)ccc1Br)N1CCCCC1	92.1	43.0*	-1.9	30.6	-27.4	31.6*
O=C(c1ccccc1)c1cn[nH]c1-c1ccccc1O	109.2	8.1	17.0	4.7	3.0	.
N#Cc1sc(NCc2ccccc2)nc1Cl	84.8	40.7*	11.4	39.8	3.6	22.0
COc1cccc(/C=N/n2c(C)nc3ccccc32)c1OC	99.2	43.7*	38.7	47.5	21.7	31.0
CC(C)(O)C#Cc1ccc(C(=O)N2CCCC(CNS(=O)(=O)c3cccs3)C2)o1 (configuration not stated)	106.5	7.4	11.6	6.7	12.5	.
Cc1ccccc1N/N=C/c1c(C)nc2ccccn12	98.0	44.9*	17.1	30.9	25.2	23.7
Cc1ccc(/C=N/NC(=O)CN2CCN(S(=O)(=O)c3ccc(Br)cc3)CC2)s1	89.7	2.7	6.9	37.7	9.9	.
Cc1nnnn1/C(=C\c1ccccc1)C(=O)OCC(=O)NC(C)(C)C	98.9	45.2*	30.9	45.1	16.2	34.1*
O=C(CN1CCN(S(=O)(=O)c2ccc(Cl)cc2)CC1)Nc1ccc2c(c1)CCC2	118.3	50.1*	22.4	44.2	7.6	39.9*
S=c1nc[nH]c2c1sc1nc(N3CCOCC3)c3c(c12)CCCC3	109.8	43.3*	23.1	35.6	1.6	19.1
COc1ccccc1CC(=O)N1CCOCC1	96.3	-0.8	-7.0	-5.8	15.3	.
C=CC[n+]1c(-c2ccc(C)cc2)csc1Nc1c(C)n(C)n(-c2ccccc2)c1=O	103.3	40.6*	29.9	38.8	16.9	24.2
Cc1ccsc1/C=C1\SC(N2CC(C)OC(C)C2)=NC1=O (configuration not stated)	95.0	5.2	9.3	8.6	-5.2	.
CCN(CC)C(c1ccc(F)cc1)c1nnnn1C1CCCCC1 (configuration not stated)	97.6	31.4	25.4	27.2	20.6	.
O=C(c1ccco1)N1CCN(c2ncnc3scc(-c4ccc(F)cc4)c23)CC1	98.1	49.3*	31.9	18.6	-1.5	36.5*
O=C(O)c1cc2ccc3cccc4ccc(c1)c2c34	132.1	42.7*	34.5	33.0	17.0	23.2
O=C(CSc1nnc(COc2cccc3ccccc23)o1)N1c2ccccc2CCc2ccccc21	98.0	20.5	-2.7	18.6	-7.1	.
Cc1ccc(N2C(=O)CC(C)(C)CC2=O)cc1Cl	98.1	-12.5	10.3	8.9	16.9	.
CC1(C)CC(=O)c2c(nn(-c3ccccc3)c2-c2ccncc2)C1	102.2	45.6*	2.3	28.5	5.9	35.7*
CCSc1nn2c(=O)c3ccccc3nc2s1	117.1	19.9	8.6	-14.0	-2.0	.
O=C(N/N=C/c1ccccn1)c1cc(-c2ccc(Br)cc2)nc2ccccc12	92.4	43.8*	37.8	49.9	27.4	23.9
COc1ccc(S(=O)(=O)N2CCN(S(=O)(=O)c3ccc4c(c3)OCCO4)CC2)cc1	95.2	-40.9	-34.0	-18.7	20.2	.
CC1Cc2ccccc2N1C(=O)CN1CCN(S(=O)(=O)c2cccs2)CC1 (configuration not stated)	96.5	47.9*	11.3	35.7	10.9	21.1
SMILES	Yeast superoxide	tim10-1 inh	TIM10 inh	tim23-1 inh	NALP3 yeast inh	tim10-1 confirm
C=CCN(c1ccccc1)S(=O)(=O)c1cc2c(cc1C)N(C)CCO2	80.6	23.5	14.6	35.3	-0.4	.
COc1ccc(Cc2n[nH]c(=S)n2NC(=O)Nc2ccc(Cl)c(Cl)c2)cc1	98.9	43.4*	31.2	17.7	16.5	63.5*
CC(CCc1ccccc1)NC(=S)NC(=O)c1ccco1 (configuration not stated)	109.4	7.7	20.1	43.9	29.5	.
O=Cc1ccccc1Oc1nc(N2CCOCC2)nc(N2CCOCC2)n1	94.0	45.0*	32.6	47.2	3.4	40.6*
CCCc1cc(=O)[nH]c(SCC(=O)NCc2ccc3c(c2)OCO3)n1	119.9	1.6	10.1	-1.8	3.1	.
CC(=O)NNS(=O)(=O)c1scc(S(=O)(=O)c2ccc(Cl)cc2)c1C	89.7	0.9	10.5	18.0	5.4	.
COc1ccccc1N1CCN(C(=O)c2sc3nc(-c4ccccc4)cn3c2C)CC1	92.2	37.8	33.4	43.9	24.9	.
COc1ccc(C(=O)NC(=S)Nc2cccc3cc(O)ccc23)cc1OC	87.6	25.7	24.4	21.5	17.5	.
Cc1nc(Nc2ccc(Cl)cc2Cl)sc1C(=O)Nc1ccccc1	115.4	47.5*	15.1	28.6	38.9	31.1*
Cc1nc2ccccc2c(=O)n1-c1cccc(NC(=O)c2cccs2)c1	99.3	5.0	5.5	7.2	-18.1	.
O=C(COc1ccccc1)N1CCN(S(=O)(=O)c2cccc([N+](=O)[O-])c2)CC1	114.2	15.3	2.8	8.4	10.4	.
COc1ccc(-n2c(CNc3ccc(C)cc3)nnc2SCc2ccccc2)cc1	99.6	42.9*	26.2	48.2	0.1	34.0*
O=C1/C(=C/c2ccc(F)cc2)CCC1C1CCCC1 (configuration not stated)	101.8	23.1	16.5	23.2	11.9	.
Cc1nnc(NC(=O)C2COc3ccccc3O2)s1 (configuration not stated)	108.7	4.9	3.8	10.3	-3.6	.
CCC(C)Nc1ncnc2c1cnn2Cc1ccc(Cl)cc1 (configuration not stated)	92.3	42.5*	6.7	35.9	15.3	27.8
O=C(Nc1cccc(C(F)(F)F)c1)C(SCCO)c1ccccc1 (configuration not stated)	90.1	14.2	12.4	20.3	4.6	.
CCN(CC)C(=O)CSc1ncnc2sc(-c3ccccc3)cc12	114.8	45.9*	16.4	23.8	13.6	23.2
CC(=O)Nc1ccccc1OCC(=O)c1cc(C)n(Cc2cccs2)c1C	88.2	48.4*	15.5	18.9	-7.8	19.0
CCOc1ccc(NC(=O)CN2CCN(S(=O)(=O)c3ccc(Cl)cc3)CC2)cc1	104.0	40.8*	10.3	37.1	7.4	21.9
CC1CC1C(=O)OCC(=O)Nc1ccc(Cl)cn1 (configuration not stated)	97.3	-0.5	4.5	9.4	9.0	.
COc1ccc(C2=NN3C(=O)c4c(ccc(OC)c4OC)C3C2)cc1 (configuration not stated)	101.6	13.3	37.5	41.3	23.3	.
